Assay results taken from PubChem BioAssay AID624162 (National Center for Advancing Translational Sciences (NCATS), 2012).
Some of the results follow. Records with an inconclusive call do not appear. Values without a mark were called inactive. Calls come from the whole dose curve; as a rule, active = well fitted inhibition curve with a large enough effect; inconclusive = small, poorly fitted or top-dose-only effect; inactive = no such curve, though single readings can be large or run the other way.

target: Histone-lysine N-methyltransferase 2A (Homo sapiens) (UniProt Q03164); assay: qHTS Fluorescence Polarization (FP) Assay for Inhibitors of MLL CXXC domain - DNA interaction: HTRF Assay; conditions: MLL CXXC-DNA binding, biochemical; series mostly up to 172 µM; activity change, negative = inhibition: at the top concentration; note: nearly all actives have a fitted effect of over 80% in size
Description: The MLL (Mixed Lineage Luekemia) gene is involved in chromosomal translocation that results in either acute lymphoid leukemia (ALL) or acute myeloid leukemia (AML). Chromasomal translocation of MLL gene is responsible for the fusion of N-terminal MLL to more than 60 different partner genes in frame. Many of the MLL partner genes contain transcription activation domains or function as transcriptional activators. Despite the heterogeneity of fusion partners, the N-terminus of MLL fusion proteins always consists of the N-terminal menin binding motif and the CXXC domain. The MLL-CXXC domain specifically recognizes unmethylated CpG sequences of the HOX-A gene. Disruption of the MLL-CXXC and HOX-A gene interaction leads to down regulation of HOX-A gene expression and may potentially reverse leukemogenesis. We have miniaturized and optimized an in-vitro assay to screen for inhibitors of the MLL-CXXC domain and HOX-A DNA interaction, which could have utility in MLL fusion leukemias.
This is a hit validation assay that tests this hits identified in the primary screen in this secondary screen, using an HTRF a read-out.
NIH Molecular Libraries Probe Production Network [MLPCN]
NIH Chemical Genomics Center [NCGC]
PI Name: John Bushweller, University of Virgina
One microliter of 7microM GST-MLL-CXXC solution prepared in assay buffer (50 mM TRIS-HCl pH 7.5, 50 mM NaCl, 1 mM DTT, 0.05% BSA) was dispesed into a 1536 well plate. Compound solution and unlabeled HOX-A9 was tranferred into the assay plate using the Kalypsys 1536-pin tool and incubated at room temperature for 5 min. One microL of 50nM Biotinylated-HOX-A9 solution prepared in assay buffer was dispensed into the assay plate; centrifuge for 30 seconds at 1000 RPM; and incubated for 30 min at room temperature. Next, 3 microL/well detection reagent mixture of 2.8 nM Eu3+-Cryptate-anti-GST-AB and 100 nM Streptavidin linked XL665 (Cisbio, MA) was added. RT-FRET read was taken after 60min of room temp incubation using the PerkinElmer Envision plate reader equipped with Eu3+ HTRF optimized filter set; EX 337nm / EM […].
% is set by controls: 0 for no effect and ±100 for the full control effect.

Sequence of Histone-lysine N-methyltransferase 2A (Homo sapiens) (Q03164 whole entry, looked up, the tested form may be a part): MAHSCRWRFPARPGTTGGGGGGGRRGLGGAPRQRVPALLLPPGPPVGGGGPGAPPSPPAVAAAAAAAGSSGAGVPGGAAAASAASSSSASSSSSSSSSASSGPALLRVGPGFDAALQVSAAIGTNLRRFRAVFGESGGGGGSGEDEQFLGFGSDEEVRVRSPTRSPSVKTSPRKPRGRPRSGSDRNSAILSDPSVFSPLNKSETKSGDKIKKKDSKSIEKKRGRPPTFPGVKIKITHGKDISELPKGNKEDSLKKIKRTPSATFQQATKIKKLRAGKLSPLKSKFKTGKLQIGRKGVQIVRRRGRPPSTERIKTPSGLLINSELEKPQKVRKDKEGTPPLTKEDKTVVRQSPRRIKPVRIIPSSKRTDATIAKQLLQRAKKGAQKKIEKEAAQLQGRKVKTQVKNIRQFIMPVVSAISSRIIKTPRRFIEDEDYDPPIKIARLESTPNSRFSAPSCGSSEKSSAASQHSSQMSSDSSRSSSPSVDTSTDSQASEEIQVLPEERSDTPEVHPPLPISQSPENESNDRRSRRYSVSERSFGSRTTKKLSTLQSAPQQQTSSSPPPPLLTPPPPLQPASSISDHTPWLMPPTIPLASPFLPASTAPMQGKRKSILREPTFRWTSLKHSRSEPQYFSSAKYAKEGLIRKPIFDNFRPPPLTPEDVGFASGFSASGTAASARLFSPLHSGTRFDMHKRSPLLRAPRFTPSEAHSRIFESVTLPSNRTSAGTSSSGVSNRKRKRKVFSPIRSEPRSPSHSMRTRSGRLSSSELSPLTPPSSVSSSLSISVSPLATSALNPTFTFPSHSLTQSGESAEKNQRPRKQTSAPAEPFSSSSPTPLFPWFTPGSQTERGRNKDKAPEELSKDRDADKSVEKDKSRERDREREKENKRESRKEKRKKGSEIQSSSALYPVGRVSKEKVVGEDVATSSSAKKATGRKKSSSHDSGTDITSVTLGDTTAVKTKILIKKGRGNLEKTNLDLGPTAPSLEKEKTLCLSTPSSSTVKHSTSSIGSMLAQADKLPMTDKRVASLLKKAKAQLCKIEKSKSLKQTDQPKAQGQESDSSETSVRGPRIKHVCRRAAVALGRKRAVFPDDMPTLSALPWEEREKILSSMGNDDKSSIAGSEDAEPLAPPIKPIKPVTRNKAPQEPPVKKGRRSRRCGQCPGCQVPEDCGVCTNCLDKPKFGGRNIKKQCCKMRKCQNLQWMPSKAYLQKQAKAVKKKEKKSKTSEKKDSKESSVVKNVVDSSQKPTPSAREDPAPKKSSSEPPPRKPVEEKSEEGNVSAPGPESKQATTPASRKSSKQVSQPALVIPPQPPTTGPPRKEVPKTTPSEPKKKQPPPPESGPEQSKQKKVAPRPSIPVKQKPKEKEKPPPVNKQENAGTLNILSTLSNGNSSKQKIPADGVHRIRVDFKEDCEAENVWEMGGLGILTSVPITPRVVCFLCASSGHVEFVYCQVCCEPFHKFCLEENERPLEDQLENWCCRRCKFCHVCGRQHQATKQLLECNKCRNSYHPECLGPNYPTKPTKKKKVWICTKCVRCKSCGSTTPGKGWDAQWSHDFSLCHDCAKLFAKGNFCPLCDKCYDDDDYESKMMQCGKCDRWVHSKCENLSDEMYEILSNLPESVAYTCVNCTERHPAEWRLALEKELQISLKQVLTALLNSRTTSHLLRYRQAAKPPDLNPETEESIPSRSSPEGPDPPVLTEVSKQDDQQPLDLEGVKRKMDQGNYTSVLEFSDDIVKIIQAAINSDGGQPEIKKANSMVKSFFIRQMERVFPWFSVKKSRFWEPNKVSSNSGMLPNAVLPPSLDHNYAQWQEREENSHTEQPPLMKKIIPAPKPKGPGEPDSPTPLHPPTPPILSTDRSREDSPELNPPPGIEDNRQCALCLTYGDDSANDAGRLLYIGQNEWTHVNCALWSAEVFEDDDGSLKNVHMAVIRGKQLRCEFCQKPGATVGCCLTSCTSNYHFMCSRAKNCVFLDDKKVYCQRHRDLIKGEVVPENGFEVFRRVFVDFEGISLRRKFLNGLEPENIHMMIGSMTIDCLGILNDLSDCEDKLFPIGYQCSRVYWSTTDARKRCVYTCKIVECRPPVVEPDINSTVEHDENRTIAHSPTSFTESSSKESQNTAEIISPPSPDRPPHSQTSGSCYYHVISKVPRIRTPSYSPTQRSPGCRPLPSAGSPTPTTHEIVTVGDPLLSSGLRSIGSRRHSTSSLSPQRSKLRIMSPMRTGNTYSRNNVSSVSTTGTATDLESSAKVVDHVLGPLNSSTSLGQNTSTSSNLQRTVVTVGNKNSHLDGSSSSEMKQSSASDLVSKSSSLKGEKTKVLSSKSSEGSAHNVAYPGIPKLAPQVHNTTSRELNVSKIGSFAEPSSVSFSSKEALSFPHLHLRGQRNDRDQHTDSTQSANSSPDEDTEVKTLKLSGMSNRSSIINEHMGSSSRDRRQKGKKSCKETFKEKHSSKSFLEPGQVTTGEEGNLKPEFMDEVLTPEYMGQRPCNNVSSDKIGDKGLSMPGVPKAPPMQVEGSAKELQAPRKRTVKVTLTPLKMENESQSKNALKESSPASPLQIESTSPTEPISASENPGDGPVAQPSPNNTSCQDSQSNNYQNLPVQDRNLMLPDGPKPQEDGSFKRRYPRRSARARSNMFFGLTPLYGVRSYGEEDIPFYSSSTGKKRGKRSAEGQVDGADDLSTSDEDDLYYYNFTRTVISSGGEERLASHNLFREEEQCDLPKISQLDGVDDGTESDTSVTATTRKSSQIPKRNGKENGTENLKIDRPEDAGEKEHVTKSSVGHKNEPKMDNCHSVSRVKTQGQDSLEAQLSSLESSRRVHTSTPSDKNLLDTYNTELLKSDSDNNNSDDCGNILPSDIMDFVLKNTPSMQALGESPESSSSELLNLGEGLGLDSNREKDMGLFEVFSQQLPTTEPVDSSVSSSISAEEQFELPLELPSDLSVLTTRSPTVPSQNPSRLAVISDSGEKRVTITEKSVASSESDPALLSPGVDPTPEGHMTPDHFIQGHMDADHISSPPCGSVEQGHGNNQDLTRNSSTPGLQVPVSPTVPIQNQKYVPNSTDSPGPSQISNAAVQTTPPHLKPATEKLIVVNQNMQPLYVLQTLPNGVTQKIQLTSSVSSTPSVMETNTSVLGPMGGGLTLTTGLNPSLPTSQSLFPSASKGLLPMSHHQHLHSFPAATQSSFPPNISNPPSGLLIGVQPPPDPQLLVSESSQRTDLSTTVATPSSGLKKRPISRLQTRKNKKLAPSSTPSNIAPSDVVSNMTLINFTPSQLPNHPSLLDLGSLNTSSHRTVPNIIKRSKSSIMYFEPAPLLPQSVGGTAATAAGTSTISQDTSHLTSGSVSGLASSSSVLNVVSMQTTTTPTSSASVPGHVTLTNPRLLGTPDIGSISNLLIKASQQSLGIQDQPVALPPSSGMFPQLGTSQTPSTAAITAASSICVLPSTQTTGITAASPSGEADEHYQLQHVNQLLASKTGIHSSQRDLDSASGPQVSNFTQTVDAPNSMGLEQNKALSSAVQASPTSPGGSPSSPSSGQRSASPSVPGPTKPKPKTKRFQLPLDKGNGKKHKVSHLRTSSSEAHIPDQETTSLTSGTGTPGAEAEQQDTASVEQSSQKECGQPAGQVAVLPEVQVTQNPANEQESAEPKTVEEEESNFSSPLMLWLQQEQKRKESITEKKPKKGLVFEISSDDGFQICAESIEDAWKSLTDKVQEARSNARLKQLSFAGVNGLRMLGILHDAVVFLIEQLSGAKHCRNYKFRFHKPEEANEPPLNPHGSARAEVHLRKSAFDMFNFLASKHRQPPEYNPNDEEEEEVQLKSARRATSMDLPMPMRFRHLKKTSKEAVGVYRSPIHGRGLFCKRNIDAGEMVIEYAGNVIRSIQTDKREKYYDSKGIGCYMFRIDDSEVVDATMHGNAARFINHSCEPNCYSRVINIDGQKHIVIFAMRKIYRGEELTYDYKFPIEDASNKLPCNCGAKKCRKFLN

Row | Compound | activity change, negative = inhibition
1 | COc1ccc(S(=O)(=O)/N=C2\C=C(NS(=O)(=O)c3ccccc3)C(=O)c3ccccc32)cc1 | 74.8%
2 | COc1cc(/C=C2/C(=O)NN(c3ccc(F)cc3)C2=O)cc([N+](=O)[O-])c1O | 84.9%
3 | O=C1NN(c2ccccc2)C(=O)/C1=C/c1ccc(-c2cccc(C(=O)O)c2)o1 | 7.82%
4 | COc1ccc(-c2onc3ccc(C(C)=O)cc23)cc1 | 6.05%
